# Most compounds without a hit are left out; they make up all but 1.1% or so of the library.
# NCOA2 inhibitor = inhibits human steroid receptor coactivator 2; Q15596; HEK293 GAL4-SRC2 luciferase reporter, luminescence; inhibition, % at 9 µM; hit rate 0.17% among 370,000; AID 651957;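 active means inhibition above the mean inhibition of all tested compounds plus 3 SD, set per campaign, cut at about 52% in these data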;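 further: 0% = DMSO treated cells and 100% = cells given Gossypol at 36 µM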
# COUP-TFII inh = inhibitors of human COUP-TFII (NR2F2); inhibition, % at 8.6 µM; hit rate 0.7% among 370,000; HEK293T NGFI-A luciferase reporter, luminescence; P24468;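 active means inhibition above a per-plate cutoff, mean inhibition of test wells between control levels plus 3 SD, cut at about 38% in these data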;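 further: cells cotransfected with COUP-TFII expression vector driving the NGFI-A reporter; 0% = median of COUP-TF2 test wells and 100% = reporter-only cells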
# GalR3 antagonist = antagonists of human GalR3. HEK293 GalR3-CNG cAMP membrane potential fluorescence; galR3 body fused to GalR1 C-terminus. inhibition, % at 3 µM. hit rate 0.44% among 360,000. AID 651719;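 active means inhibition above the screen-wide average plus 3 SD, cut at about 13% in these data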;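 further: forskolin and galanin both at EC90 stimulate the cells; cAMP rise reported by CNG channel membrane potential dye signal; 0% = forskolin plus galanin with DMSO and 100% = forskolin alone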
# NR5A2 inv ag = NR5A2 inverse agonism in reporter assay; O00482; HEK293T StAR-luciferase reporter, LRH-1 transfected, 24 h; inhibition, % at 3.6 µM; hit rate 0.13% among 360,000;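 active means inhibition above the mean inhibition of all tested compounds plus 3 SD, cut at about 73% in these data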;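 further: 0% = DMSO wells and 100% = reporter-only cells lacking LRH-1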
# SRC1 inh = inhibitors of human steroid receptor coactivator 1 (SRC1) | HEK293 GAL4-SRC1 luciferase reporter, luminescence | inhibition, % at 3.6 µM | Q15788 | hit rate 0.12% among 360,000;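 active means inhibition above the campaign mean plus 3 SD, with each screening campaign given its own cutoff, cut at about 60% in these data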;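 further: 0% = DMSO treated cells and 100% = gossypol at 36 µM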
# SRC3 inh = inhibitors of human steroid receptor coactivator 3 (SRC3). HEK293 GAL4-SRC3 luciferase reporter, luminescence. inhibition, % at 3.6 µM. hit rate 0.17% among 360,000. AID 588352;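 active means inhibition above a per-campaign cutoff, the mean of all compounds plus 3 SD, cut at about 60% in these data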;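 further: 0% = DMSO-treated cells and 100% = gossypol-treated cells at 36 µM; higher means less SRC3-driven luciferase light from the GAL4 reporter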
# Gal4-VP16 ctr = counter-screen for COUP-TFII antagonists: inhibitors of VP16; shares compounds with COUP-TFII inh; HEK293 Gal4-VP16 luciferase reporter, luminescence; inhibition, % at 8.5 µM; hit rate 25% among 2,500; in the data active means inhibition above about 13%
# NR2F2 inh conf = COUP-TFII (NR2F2) inhibition, confirmation assay | shares compounds with COUP-TFII inh | HEK293 NGFI-A luciferase reporter, luminescence | inhibition, % at 8.5 µM | hit rate 45% among 2,500;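 active means mean inhibition over three repeats above a set limit taken from the earlier primary screen, cut at about 38% in these data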;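 further: 100% = cells given the luciferase reporter alone without the COUP-TF2 vector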
# Starred values were filed as active, the others as inactive; nt = no result shown; ! = not confirmed by another sample.
SMILES,NCOA2 inhibitor,COUP-TFII inh,GalR3 antagonist,NR5A2 inv ag,SRC1 inh,SRC3 inh,Gal4-VP16 ctr,NR2F2 inh conf
CCOc1ccc(CCNC(=O)c2ccc3[nH]ccc3c2)cc1OCC,nt,41*,nt,nt,nt,nt,-12,13
COc1ccc2c(c1)CCCN2C(=O)C1CCCN(S(=O)(=O)c2ccc(Br)s2)C1 (stereo not drawn),11,26,nt,nt,nt,nt,nt,nt
O=C(C1CCC(CNS(=O)(=O)c2cccs2)CC1)N1CCCCC1 (stereo not drawn),10,14,4,-4,-3,11,nt,nt
Cc1ccc(-n2[nH]c(=O)c(-c3ccccn3)c2C)cc1,29,44*,-1,-26,-24,13,-51,2
CCc1ccc(-c2cn3nc(C)c(C)nc3n2)cc1,59*,47*,-2,-52,-30,-20,-42,-13
O=C(NC1CCCCN(Cc2cccc(Cl)c2)C1=O)c1ccc(COc2ccccc2)cc1 (stereo not drawn),18,48*,nt,nt,nt,nt,1,36
CCN1C/C(=C/c2ccc(N3CCOCC3)cc2)C(=O)/C(=C/c2ccc(N3CCOCC3)cc2)C1,0,37*,0,27,7,59,24*,39*
Cc1ccc(C)c(NC(=O)CN(C)C(=O)c2cccc(S(=O)(=O)N3CCCC3)c2)c1,17,8,1,13,10,23,nt,nt
COC(=O)[C@]12C[C@H](CC(=O)N3CCN(C(=O)c4ccco4)CC3)C(=O)N(Cc3ccc(Cl)cc3Cl)C1=C[C@H](C1CCCC1)O[C@@H]2C,21,-7,nt,nt,nt,nt,nt,nt
O=C(NC1CCCCN(Cc2ccc(Cl)cc2)C1=O)c1ccc(-c2ccccc2)cc1 (stereo not drawn),2,33,nt,nt,nt,nt,nt,nt
CN(C)c1ccc(/C=N/N=C2/NC(=O)/C(=C/c3ccc([N+](=O)[O-])cc3)S2)cc1,25,41*,-2,-4,26,14,-58,36
COc1ccc(OCCN2CCN(S(=O)(=O)c3ccccc3C#N)CC2)cc1,9,15,-1,13,-2,16,nt,nt
CC(C)c1ccc(NC(=O)c2ccc(-c3ccnn3C)c3ccoc23)cc1,nt,nt,nt,-13,-19,-38,nt,nt
CN(C)/C=C/c1c([N+](=O)[O-])c2ccc(O)cc2n1-c1ccccc1,23,40*,3,6,6,29,-1,10
O=C(NCc1ccccc1)[C@]1(C(F)(F)F)C[C@H](CCc2ccccc2)CCCO1,-6,-3,-4,-30,-22,8,nt,nt
COC(=O)[C@]12C[C@H](CC(=O)N3CCSCC3)C(=O)N(Cc3cccc4ccccc34)C1=C[C@H](C1CCCC1)O[C@@H]2C,11,9,nt,nt,nt,nt,nt,nt
Cc1ccc(-n2ncc3c2CCCC3NC(=O)c2ccoc2)cc1C (stereo not drawn),-10,-3,-4,1,-3,6,nt,nt
CN(C)c1ccc(C=C2C=C(c3ccccc3)OC2=O)cc1,9,-21,-7,-35,-18,-14,nt,nt
CCOC(=O)c1c(-c2ccccc2)oc2ccc(O)c(CN3CCN(C)CC3)c12,1,38*,-7,17,15,17,-8,19
Cc1ccc(-c2noc(CCCC(=O)NC3CCCC3)n2)cc1,53*,48*,-8,19,5,29,16*,15
Cc1ccc(-n2c(SCc3cccc4ccccc34)nnc2-c2ccccn2)cc1,11,14,nt,nt,nt,nt,nt,nt
CCOC(=O)[C@]12CCCC3=C1N(CCC3)C(=O)[C@@H](CC(=O)NCCC(C)C)C2,-21,-5,nt,nt,nt,nt,nt,nt
Cc1nn(-c2ccccc2)c(C)c1C(=O)OC(C)C(=O)NC1CCCCC1 (stereo not drawn),19,59*,-8,14,-7,19,-1,21
OCC1(Cc2ccccc2)CCN(Cc2cnc(-c3ccc(Cl)cc3)nc2)CC1,-50,43*,1,-18,-21,-17,-38,9
Cc1ccccc1C(=O)N1CCN(c2ccc(NC(=O)CSc3ccc(Cl)cc3)cc2)CC1,38,54*,-6,7,25,33,0,57*
SMILES,NCOA2 inhibitor,COUP-TFII inh,GalR3 antagonist,NR5A2 inv ag,SRC1 inh,SRC3 inh,Gal4-VP16 ctr,NR2F2 inh conf
Clc1ccc(-c2noc(CSc3nnc(-c4ccncc4)n3-c3ccccc3)n2)cc1,26,65*,-6,10,-3,35,-3,13
Cc1c(C(=O)NCc2ccc(Cl)c(Cl)c2)sc(=O)n1Cc1ccc(S(=O)(=O)N(C)C)cc1,-2,38*,0,12,5,4,3,16
Cc1ccccc1CN1CCCCC(NC(=O)c2ccc(N(C)C)cc2)C1=O (stereo not drawn),-14,-3,nt,nt,nt,nt,nt,nt
Cc1cc(OC(C)CCN2CCC(C(O)(c3ccccc3)c3ccccc3)CC2)ccc1Br (stereo not drawn),5,-7,nt,nt,nt,nt,nt,nt
O=C(OC12CCCN(C1)/C(=C/c1cccnc1)C2)c1ccc(F)cc1 (stereo not drawn),7,41*,nt,nt,nt,nt,1,24
COc1cc2c(cc1OC)C(c1c(Cl)cccc1Cl)=NCC2,22,72*,-5,-3,-32,-50,12,58*
Cc1ccc2cc(F)c(F)c(F)c2n1,-37,4,-2,-1,8,-17,nt,nt
CCOC(=O)N1CCN(C(=O)C[C@H]2C[C@@]3(C(=O)OC)C(=C[C@H](COCc4ccccc4)O[C@@H]3C)N(Cc3ccc(Cl)cc3Cl)C2=O)CC1,-6,21,nt,nt,nt,nt,nt,nt
C=C(C)/C=C1/CN(Cc2ccc3c(c2)OCO3)C(=N)N1C(=O)OCc1ccccc1,15,16,nt,nt,nt,nt,nt,nt
COCCCNC(=O)c1ccc2c(c1)NC(=O)C(C)(C)O2,5,25,nt,nt,nt,nt,nt,nt
C=CCNC(=O)CSc1nc2c(c(=O)[nH]1)CCCC2,13,7,nt,nt,nt,nt,nt,nt
COC(=O)C[C@H]1CC[C@H]2[C@H](COc3ccc(NC(=O)C4CCOCC4)cc3C(=O)N2C)O1,21,-7,nt,nt,nt,nt,nt,nt
C=CCn1c(SCC(=O)Nc2ccc(CCCC)cc2)nnc1-c1ccc(Cl)cc1,-11,-56,nt,nt,nt,nt,nt,nt
Cc1[nH]c2ccccc2c1CCN(Cc1cccs1)C(=O)Nc1cccc2c1OCO2,-14,-24,nt,nt,nt,nt,nt,nt
CC(=O)Nc1ccc(Nc2nc(-c3cc4ccccc4oc3=O)cs2)cc1,-8,40*,-4,-55,-25,-62,-135,-68
CCOC(=O)c1cc2c(=Cc3ccc(N(C)C)cc3)c3ccccc3n2[n+]1C,-25,58*,-1,73*,43,52,21*,49*
O=C(Nc1ccc(S(=O)(=O)N2CCCCC2)cc1)c1ccc(CN2CCOCC2)cc1,nt,nt,nt,50,28,45,nt,nt
Cc1ccc(NC(=O)c2cc3c(s2)CCCC3)cc1S(=O)(=O)Nc1ccccc1Cl,4,40*,-1,23,19,15,1,23

# Bioassay records (PubChem)
